We go through 13 compounds from PubChem BioAssay (NCI).

About 83,000 compounds went through this panel and 20% of them were active in at least one assay; those are over-represented in the sample as a whole.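 48-hour exposure, single concentration, 96-well plates; percent growth endpoint where 0 means no net growth. Active: below 10.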 Unmarked numbers belong to inactive results. Calls of active or inactive are those of the source.

Assay in all cases: NCI-60 one-dose screen, 48 h (100 = growth as untreated, 0 = no growth, -100 = all killed)
Holding throughout (conditions): 10 µM

Assay [1] deals with K-562 leukemia.
Assay [2] has as its system MALME-3M melanoma.
The subject of assay [3] is MDA-MB-231 breast.
The test system of assay [4] is RXF 393 renal.
The subject of assay [5] is SF-268 CNS.
Assay [6] has as its system SF-295 CNS.
For assay [7], the system named is SF-539 CNS.
Assay [8] relates to UACC-257 melanoma.
Assay [9] concerns M14 melanoma.
In assay [10] the test system is HCT-15 colon.

With `O=C(Nc1cccc(-n2cc(-c3ccncc3)c(-c3cc(O)cc(Cl)c3)n2)c1)c1ccc(N2CCOCC2)c(C(F)(F)F)c1`, the growth is -15.5% (active) in assay [1]; -26.9% (active) in [2]; -48% (active) in assay [3]; -45.6% (active) in assay [4]; 52.7% in assay [5]; -35.4% (active) in assay [6]. The growth in assay [7] is 2.4% (active); in assay [8] it was 9.38% (active); in assay [9] it was -20.7% (active); in [10], 6.25% (active).
In the case of `Clc1ccc(-c2cn(-c3ccccc3)c(-c3ccccc3)n2)c(Cl)c1`, the growth in assay [1] is 24.8%; in assay [2] it was -43.3% (active); in [3], -11.7% (active); in assay [4], 41.3%; in assay [5] it was -26.7% (active); in [6], 19.5%. The growth in assay [7] was -22.2% (active); in [8], 52.2%; in assay [9] it was 16.7%; in assay [10] it was -71.4% (active).
Turning to `COc1ccc(-c2cc(/C=C3\C(=O)Nc4ccc(OC)cc43)[nH]n2)cc1`, the growth is 15.6% in assay [1]; 35.1% in [2]; 59.2% in assay [3]; 48% in assay [4]; 42% in assay [5]; 1.93% (active) in assay [6]. Also, the growth in assay [7] is 24.8%; in [8] it was 68.8%; in assay [9] it was 35.7%; in [10] it was 22.8%.
On to `COc1ccc(S(=O)(=O)Nc2c(/C=C\c3cc(OC)c(OC)c(OC)c3)ccc(OC)c2O)cc1`, for which the growth in [1] is 12.3%; in assay [2] it was 61.5%; in assay [3], 5.46% (active); in assay [4], 33.5%; in assay [5], 13.3%; in assay [6], 3.31% (active). For the same compound, the growth is -28.9% (active) in [7], 32.4% in assay [8], 2.65% (active) in assay [9] and 7.33% (active) in assay [10].
Regarding `ClCC#CCSc1ncnc2c1ncn2CC#CCCl`, the growth is 17.5% in assay [1]; -46.3% (active) in [2]; 20.2% in assay [3]; -65.9% (active) in assay [4]; -22.4% (active) in assay [5]; 8.11% (active) in assay [6]. The growth in assay [7] is 26%; in [8], 55%; in assay [9] it was 2.78% (active); in assay [10], 30.1%.
`O=C1/C(=C/c2ccc(Cl)cc2)SC(=Nc2ccc(Cl)cc2)N1Cc1nc2ccccc2[nH]1`: the growth in assay [1] was 58.2%; in assay [2], 48.9%; in assay [3] it was 59.2%; in [4] it was 91.5%; in [5], 74.4%; in assay [6] it was 68.2%. For the same compound, the growth in assay [7] was 101%; in assay [8], 87.2%; in assay [9], 92.4%; in assay [10], 64.1%.
Turning to `O=C(Nc1ccc(CN2CCc3nc4cc(O)c(O)cc4cc32)cc1)c1ccc(Cl)c(Cl)c1`, the growth in [1] was 115%; in assay [2], 93%; in assay [3], 103%; in assay [4] it was 89.4%; in assay [5] it was 96.6%; in assay [6], 101%. For the same compound, the growth in assay [7] was 94.2%; in [8] it was 103%; in assay [9] it was 98.4%; in [10] it was 101%.
Turning to `COc1ccc(Cl)cc1-n1nnc(-c2nc3ccccc3[nH]2)c1N`, the growth in assay [1] is 94.5%; in [2] it was 63.8%; in assay [3], 86.1%; in assay [4] it was 74.2%; in [5], 62.6%; in [6], 58.7%. Besides, the growth in assay [7] is 91.6%; in assay [8] it was 95.4%; in assay [9] it was 89.3%; in assay [10] it was 94.1%.
`CCOC(=O)C1CCc2c(ccc3ccccc23)N1CCC#N` (stereo not given): the growth in assay [1] was 55.5%; in assay [2] it was 80.2%; in [3], 91.5%; in assay [4] it was 89%; in assay [5], 113%; in [6], 88%. For the same compound, the growth is 110% in [7], 104% in assay [8], 93.3% in [9] and 91.9% in assay [10].
In the case of `COc1cc(/C=C/C(=O)c2ccc(Cl)cc2)ccc1OS(=O)(=O)c1ccc(C)cc1`, the growth in assay [1] was 14.9%; in assay [2], 101%; in assay [3], 90.9%; in assay [4], 117%; in assay [5], 102%; in assay [6] it was 94.2%. Also, the growth in [7] is 111%; in [8], 110%; in assay [9] it was 105%; in [10], 66%.
For the compound `C=C1c2c(C)nn(-c3ccc(OC)cc3)c2N(C)C23C[C@@H]1C1(C)c4c(C)nn(-c5ccc(OC)cc5)c4N(C)C(C)(C[C@H]12)C3` (stereo not given in full), the growth in [1] is 15.5%; in [2], 53.9%; in assay [3], 39.7%; in assay [4], 67.9%; in assay [5], 36.8%; in assay [6] it was 101%. Further, the growth in [7] is 62.5%; in assay [8], 26.8%; in assay [9] it was 40%; in assay [10], 26.3%.
Take `Cc1cccc(C)c1NC(=O)c1sc2nc3c(cc2c1N)C(=O)CCC3`: the growth in assay [1] was 64%; in [2], 74.7%; in assay [3], 79%; in [4] it was 94.4%; in assay [5] it was 103%; in assay [6], 49.9%. Moreover, the growth in [7] was 101%; in assay [8], 73.7%; in assay [9] it was 87.3%; in assay [10], 60.3%.
In the case of `CCOC(=O)N1C/C(=C/c2ccc(F)cc2)C(=O)/C(=C/c2ccc(F)cc2)C1`, the growth in assay [1] was 3.36% (active); in assay [2], -36.8% (active); in [3] it was -2.86% (active); in [4] it was -83.4% (active); in [5] it was -12% (active); in assay [6], -22% (active). Further, the growth in assay [7] is 3.86% (active); in [8], -14.7% (active); in [9], -69% (active); in [10], -63.4% (active).
